Values joined by “and” are separate entries in the source; they are usually repeats but may differ in a detail not shown here. Equal values may be shown once. The panel holds about 79,000 compounds, 15% with a hit somewhere; the sample as a whole holds those more often. A structure can be active in one record and inactive in another. Active and inactive are the calls of the source. No stated cut-off is given here; in the data, active means growth inhibition above about 70%; inactive means the rest.
What was measured:
[1] = NCI Yeast Anticancer Drug Screen. Data for the rad50 strain (AID 155);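 further: 0% = growth of vehicle-only cultures of the same strain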; conditions: S. cerevisiae rad50 strain growth inhibition, stronger effect = higher value
Outline: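 Inhibition values express reduced yeast growth in compound-treated cultures relative to vehicle-treated controls.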

[2] = NCI Yeast Anticancer Drug Screen. Data for the mec2-1 strain (AID 157); conditions: S. cerevisiae mec2-1 strain, stronger effect = higher value
Outline: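 Yeast mec2-1 mutant treated with compound. Readout: growth inhibition vs vehicle controls.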

[3] = NCI Yeast Anticancer Drug Screen. Data for the sgs1 mgt1 strain (AID 161);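 further: 0% = growth of cultures given vehicle only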; conditions: S. cerevisiae sgs1 mgt1 strain, stronger effect = higher value
Outline: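 Genetically altered yeast, compound exposure, growth inhibition relative to vehicle.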

[4] = NCI Yeast Anticancer Drug Screen. Data for the cln2 rad14 strain (AID 165);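 further: 0% = growth equal to vehicle treated cultures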; conditions: S. cerevisiae cln2 rad14 strain, stronger effect = higher value
Outline: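 cln2 rad14 yeast strain; compound exposure; growth inhibition read vs vehicle controls.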

[5] = NCI Yeast Anticancer Drug Screen. Data for the bub3 strain (AID 167); conditions: S. cerevisiae bub3 mutant strain, stronger effect = higher value
Outline: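 Steps: expose the mutant yeast strain to compound; grow alongside vehicle-treated cultures; measure growth; express inhibition against the vehicle cultures.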

[6] = NCI Yeast Anticancer Drug Screen. Data for the mlh1 rad18 strain (AID 175); conditions: S. cerevisiae mlh1 rad18 strain growth inhibition, stronger effect = higher value
Outline: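 Yeast w/ defined DNA-repair lesions; compound exposure; growth vs vehicle controls → % inhibition.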

[7] = at 5.0 µM (retest, dose inferred, filed as 0.5)
[8] = at 50.0 µM (retest, dose inferred, filed as 5.0)

Measured: growth inhibition

Nc1c2ccccc2nc2ccccc12
66% (inactive) and 70% (active): [2]; [8]
54.5% (inactive) and 79% (active): [4]; at 50.0 µM
73% (active) and 68% (inactive): [3]; [8]
inactive: [1]; [7] 51% and 41% | [2]; [7] 18% and 19% | [2]; at 50.0 µM 60.8% and 60.3% | [3]; [7] 20% and 18% | [4]; [7] 25% | [4]; [8] 51% and 65% | [5]; [7] 5% and -1% | [6]; [7] 21% and 25%
63.6% (inactive) and 75.5% (active): [5]; at 50.0 µM
active: [1]; [8] 92% and 90% | [1]; at 50.0 µM 94.5% and 92.5% | [3]; at 50.0 µM 75.8% and 74% | [5]; [8] 79% and 73% | [6]; [8] 86% | [6]; at 50.0 µM 90.6% and 88.5%

Cc1nc2c(Br)cc(Br)cc2c(=O)n1-c1ccccc1NC1OC(CO)C(O)C(O)C1O (stereo unspecified)
-31.3% (inactive) and 74.8% (active): [5]; at 50.0 µM
inactive: [1]; [7] 9% | [1]; [8] 41% | [1]; at 50.0 µM -11.9% and 65.8% | [2]; [7] 5% | [2]; [8] 32% | [2]; at 50.0 µM -33.6% and 17.9% | [3]; [7] 7% | [3]; [8] 25% | [3]; at 50.0 µM -5.65% and 47.2% | [4]; [7] 11% | [4]; at 50.0 µM -54.8% and 64.5% | [5]; [7] 7% | [5]; [8] 56% | [6]; [7] -25% | [6]; [8] 67%
-35.1% (inactive) and 75% (active): [6]; at 50.0 µM
active: [4]; [8] 75%

O=c1[nH]c(=O)n(C2OC(CO)C(O)C2O)cc1F (stereo unspecified)
active: [1]; [8] 96% and 95% | [1]; at 50.0 µM 96.2% and 93% | [2]; [8] 99% | [2]; at 50.0 µM 97.3% and 97.8% | [3]; [8] 98% | [3]; at 50.0 µM 97.8% and 96.1% | [4]; [8] 96% and 98% | [4]; at 50.0 µM 90.5% and 92.2% | [5]; [8] 98% and 97% | [5]; at 50.0 µM 96.3% and 90.2% | [6]; [8] 97% and 96% | [6]; at 50.0 µM 94.8% and 92.2%
inactive: [1]; [7] 21% and 30% | [2]; [7] 42% and 39% | [4]; [7] 15% and 24% | [5]; [7] 5% and -1% | [6]; [7] 24% and 6%
65% (inactive) and 80% (active): [3]; [7]

CC(NC(=O)/C(C#N)=C/c1ccc2[nH]ccc2c1)c1ccccc1 (stereo unspecified)
active: [1]; [8] 94% | [1]; at 50.0 µM 86.2% | [2]; [8] 95% | [2]; at 50.0 µM 90% | [3]; [8] 93% | [3]; at 50.0 µM 88.8% | [4]; [8] 91% | [4]; at 50.0 µM 86.5% | [5]; [8] 94% | [5]; at 50.0 µM 86.2% | [6]; [8] 96% | [6]; at 50.0 µM 86.3%
inactive: [1]; [7] 0% | [2]; [7] 1% | [3]; [7] 16% | [4]; [7] 7% | [5]; [7] 3% | [6]; [7] -5%

CCOC(=O)c1ccc(NCc2ccc3ccccc3n2)cc1
active: [1]; at 50.0 µM 71.6% | [3]; at 50.0 µM 79.4% | [6]; at 50.0 µM 74.3%
inactive: [1]; [7] -3% | [1]; [8] 15% | [2]; [7] -11% | [2]; [8] 14% | [2]; at 50.0 µM 51.5% | [3]; [7] -28% | [3]; [8] 44% | [4]; [7] -6% | [4]; [8] 4% | [4]; at 50.0 µM 19.1% | [5]; [7] 11% | [5]; [8] 55% | [5]; at 50.0 µM -11.1% | [6]; [7] -2% | [6]; [8] 57%

COc1ccc(COc2ccc(C(=O)CCN3CCOCC3)cc2)cc1
active: [1]; at 50.0 µM 96.8% | [2]; [8] 80% | [2]; at 50.0 µM 96.5% | [3]; [8] 87% | [3]; at 50.0 µM 97% | [4]; at 50.0 µM 93.8% | [5]; [8] 80% | [5]; at 50.0 µM 97.4% | [6]; [8] 77% | [6]; at 50.0 µM 96.8%
inactive: [1]; [7] 47% | [1]; [8] 62% | [2]; [7] 38% | [3]; [7] 61% | [4]; [7] 40% | [4]; [8] 46% | [5]; [7] 51% | [6]; [7] 51%

COc1ccc(N/N=C(\CCN(C)C)c2ccccc2)cc1
inactive: [1]; [7] 7% | [1]; [8] 51% | [2]; [7] -2% | [2]; [8] 40% | [2]; at 50.0 µM 3.7% | [3]; [7] 16% | [3]; [8] 61% | [3]; at 50.0 µM 56.9% | [4]; [7] 6% | [4]; [8] 32% | [4]; at 50.0 µM 57.9% | [5]; [7] -6% | [5]; at 50.0 µM 49.2% | [6]; [7] 12%
active: [1]; at 50.0 µM 80.7% | [5]; [8] 78% | [6]; [8] 78% | [6]; at 50.0 µM 94.8%
